GluA2 TARP mod = modulates AMPAR-stargazin complexes; HEK293 GluA2+stargazin, membrane potential dye (FDSS), glutamate EC50; hits were called plate by plate, in both directions; calls only at 30 µM; 3.5% of 40,000 active;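 active means any of four per-well response measures lying three or more SD from its plate-wide compound average, in either direction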
Target sequence (O88602 whole entry, looked up): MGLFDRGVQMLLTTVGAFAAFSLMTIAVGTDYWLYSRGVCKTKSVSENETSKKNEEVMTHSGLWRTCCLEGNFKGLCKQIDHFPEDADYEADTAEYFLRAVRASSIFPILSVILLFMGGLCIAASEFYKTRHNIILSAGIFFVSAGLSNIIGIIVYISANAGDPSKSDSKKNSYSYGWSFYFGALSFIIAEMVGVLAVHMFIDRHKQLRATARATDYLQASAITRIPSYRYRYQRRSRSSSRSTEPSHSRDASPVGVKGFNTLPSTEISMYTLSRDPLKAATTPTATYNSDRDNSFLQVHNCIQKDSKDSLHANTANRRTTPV
Target sequence (P19491 whole entry, looked up): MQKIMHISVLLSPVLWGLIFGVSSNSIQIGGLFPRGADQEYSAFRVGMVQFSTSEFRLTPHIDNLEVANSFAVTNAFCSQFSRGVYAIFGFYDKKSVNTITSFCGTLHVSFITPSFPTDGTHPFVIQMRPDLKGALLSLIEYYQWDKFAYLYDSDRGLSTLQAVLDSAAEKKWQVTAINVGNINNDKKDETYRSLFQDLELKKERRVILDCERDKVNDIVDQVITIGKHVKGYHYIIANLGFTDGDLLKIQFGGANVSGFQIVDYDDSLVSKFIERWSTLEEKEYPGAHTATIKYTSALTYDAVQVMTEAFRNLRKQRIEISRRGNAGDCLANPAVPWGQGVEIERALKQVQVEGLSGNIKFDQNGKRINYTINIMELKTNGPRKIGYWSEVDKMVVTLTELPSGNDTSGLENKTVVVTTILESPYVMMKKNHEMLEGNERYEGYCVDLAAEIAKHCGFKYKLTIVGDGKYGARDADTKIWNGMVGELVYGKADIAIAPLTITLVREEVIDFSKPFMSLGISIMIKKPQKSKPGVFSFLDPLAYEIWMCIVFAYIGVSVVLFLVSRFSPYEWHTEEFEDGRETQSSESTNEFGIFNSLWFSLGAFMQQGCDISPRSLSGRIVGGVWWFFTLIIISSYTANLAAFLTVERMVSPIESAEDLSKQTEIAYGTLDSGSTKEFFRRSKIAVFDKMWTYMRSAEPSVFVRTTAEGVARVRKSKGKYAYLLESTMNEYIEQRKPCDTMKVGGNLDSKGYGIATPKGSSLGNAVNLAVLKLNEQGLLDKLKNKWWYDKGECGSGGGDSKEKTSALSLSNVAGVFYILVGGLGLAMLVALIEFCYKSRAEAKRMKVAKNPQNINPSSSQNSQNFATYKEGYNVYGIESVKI
GIRK2 activator = Activators of human GIRK2-containing channels; activation (% efficacy), % for hits at 75 µM; P48051; HEK293 GIRK2/NPY4 cells, thallium flux fluorescence; 34,000 tested, under 10 active;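 active means primary screen hit, no activity in plain HEK293 cells, and in GIRK2-only cells above 5% efficacy rising with concentration; inactive means the rest, including fluorescent compounds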;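 further: efficacy is normalized control-subtracted fluorescence 15 s after thallium addition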
* hit, by the source's call; i = inactive; nt = no result given; + = active, no number. This is one part of a sample in which hits are shown more often than they occur.

SMILES	GluA2 TARP mod	GIRK2 activator
Cc1ccc(-n2ncc3c(=O)n(CC(=O)N4CCc5ccccc54)cnc32)c(C)c1	+	nt
CCCC(=O)Nc1ccc(S(=O)(=O)N2CCN(c3ccc4nnc(C)n4n3)CC2)cc1	+	i
O=C(/C=C/c1ccc2c(c1)OCO2)NCC1CCN(C(=O)c2cc3ccccc3o2)CC1	+	i
Cc1cc(-c2nnc(NC(=O)c3cc(Cl)sc3Cl)o2)nn1C	i	i
O=C(NCc1n[nH]c(=O)c2ccccc12)c1ccc(=O)[nH]c1	i	i
Cc1nnsc1C(=O)Nc1ccc2c(c1)N(C(=O)C1CC1)CC2	i	i
COc1ccc(C(=O)NCC(c2ccc(F)cc2)N2CCOCC2)cc1OC (configuration not stated)	i	nt
CCS(=O)(=O)Nc1ccc2c(c1)N(C(=O)C(C)(C)C)CC2	i	i
O=C(Cc1csc(SCC(=O)c2ccc3c(c2)OCO3)n1)NCCC1=CCCCC1	nt	i
Cc1cc(N2CCN(CC#N)CC2)n2nc(C(F)(F)F)c(-c3ccccc3)c2n1	i	i
CCOc1ccc2ccccc2c1C(=O)NCC(C)(O)c1ccccc1 (configuration not stated)	nt	i
COCCNc1nc2c(S(=O)(=O)c3ccccc3)nnn2c2ccc(Cl)cc12	i	i
COc1ccc(C(=O)N2CCN(c3nccn3-c3ccccc3F)CC2)cc1OC	i	i
COc1ccccc1OCC(O)Cn1c(C2CC(=O)N(c3ccccc3)C2)nc2ccccc21 (configuration not stated)	i	i
COc1ccc(-c2ccc(OCCNS(=O)(=O)c3cc(C)c(OC)cc3C)nn2)cc1	i	i
O=C(NNC(=O)c1cccn(Cc2ccc(F)cc2)c1=O)c1cccs1	i	i
COc1cccc(-c2nnc3ccc(OCCNC(=O)Nc4cccc(C)c4)nn23)c1	i	i
CCCNC(=O)C(=O)NCCN1CCOC(c2ccccc2)C1 (configuration not stated)	nt	i
Cc1ccc(S(=O)(=O)NC2CC(C)(C)NC(C)(C)C2)cc1	i	nt
Cc1cc(=O)oc2cc(OCC3CCNCC3)ccc12	+	i
CC(C)CCNC(=O)CCCCn1c(=O)c2ccccc2n(CC(=O)NCc2ccccc2)c1=O	+	nt
O=S(=O)(c1ccccc1F)N1CCN(c2ccc3nnc(-c4ccco4)n3n2)CC1	+	i
COc1ccc(C(=O)CSc2ccnc3c2c(=O)n(C)c(=O)n3C)cc1	i	i
Cc1cc(NC(=O)c2ccc(F)c(F)c2)n(-c2nc3c(cnn3-c3cccc(Cl)c3)c(=O)[nH]2)n1	i	i
CCc1nc(N2CCN(C)CC2)c2oc3ccccc3c2n1	+	i
SMILES	GluA2 TARP mod	GIRK2 activator
Cn1nccc1C(=O)Nc1cccc2c1C(=O)NC2=O	nt	i
NC(=O)c1ccsc1NC(=O)C1CCCCC1	i	i
Cc1ccc(S(=O)(=O)N2CCCc3cc(NC(=O)Oc4ccccc4)ccc32)cc1	+	nt
O=C(NCCOc1ccc(F)cc1)c1c(F)cccc1Cl	+	i
COc1ccc(CCC(=O)NCC(O)(c2ccccc2)C(F)(F)F)cc1 (configuration not stated)	i	i
N#Cc1ccc(NC(=O)CSc2ncc(S(=O)(=O)c3cccs3)c(N)n2)cc1	+	i
CC(C)Cn1c(SCC#N)nc2cc(C(=O)NC(C)C)ccc2c1=O	i	nt
O=C(c1ccc([N+](=O)[O-])cc1)N(Cc1ccncc1)c1nc2ccc(F)cc2s1	+	i
Cc1cc(C)c(N(CC(O)COc2ccccc2)S(C)(=O)=O)c(C)c1 (configuration not stated)	i	i
Fc1ccccc1Nc1nc(N2CCOCC2)c2ccccc2n1	+	nt
N#Cc1c(NC(=O)c2cc3ccccc3o2)sc2c1CCN(Cc1ccccc1)C2	+	nt
CCOC(=O)c1cn(CC(=O)Nc2cccc(Cl)c2)c2nc(C)ccc2c1=O	i	nt
COC(=O)c1ccc2[nH]c(C)cc(=O)c2c1	i	i
Cc1ccc(C)c(Cn2c(=O)c3c(nc4oc(-c5ccc(F)cc5)cn43)n(C)c2=O)c1	i	nt
COc1ccccc1-c1nc(COC(=O)c2nnn(-c3ccc(C)cc3)c2C)c(C)o1	i	nt
O=C(Nc1ccc(S(=O)(=O)NC2CCCCC2)cc1)C1CCCO1 (configuration not stated)	+	i
CCOC(=O)c1sc(NC(=O)c2ccc3ncsc3c2)cc1C	i	nt
CCCNC(=O)Cn1nc2c(c1NC(=O)CCc1ccc(OC)cc1)CSC2	+	i
CCOC(CNC(=O)C(=O)Nc1ccc(N2CCCCS2(=O)=O)cc1)OCC	+	nt
CCOc1ccc(S(=O)(=O)NCC(=O)N2CCOC(c3ccccc3)C2)cc1C (configuration not stated)	nt	i
O=C(N1CCC(c2nnc(-c3ccc(F)cc3)o2)CC1)C1(c2cccs2)CCCC1	+	i
O=C(c1ccc([N+](=O)[O-])o1)N(C(=O)N1CCCCC1)c1ccc(Cl)cc1	+	nt
CNC(=O)Cc1csc(NC(=O)c2csc(Nc3ccccc3)n2)n1	nt	i
O=C(NCCCn1cccc1)c1ccccc1	+	i
CC(=O)Nc1ccc(S(=O)(=O)N2CCN(CCn3cccn3)CC2)cc1	i	i
SMILES	GluA2 TARP mod	GIRK2 activator
Cc1[nH]c(=O)nc(SCC(=O)N2CCN(c3ccccc3)CC2)c1C#N	i	i
COc1cccc(C(CNC(=O)c2cccc3ccccc23)N2CCOCC2)c1 (configuration not stated)	+	nt
O=C(CCN1C(=O)c2ccccc2S1(=O)=O)Nc1ccc(S(=O)(=O)Nc2nccs2)cc1	i	i
CC(C)Cn1c(-c2ccc([N+](=O)[O-])cc2)nc2c(c(=O)c3ccccc3n2C)c1=O	+	nt
Cc1cccc(-n2nc3c(c2-n2cccc2)CN(C(=O)c2cc(C)oc2C)C3)c1	+	i
CC(C)N(Cc1ccccc1)C(=O)C(=O)c1c[nH]c2ccccc12	i	nt
CC(C)NC(=O)CSc1nnc2n(Cc3ccccc3)c(=O)c3ccc(C(=O)NC(C)C)cc3n12	+	i
Cn1c(=O)[nH]c(=O)c2c1nc(SCCO)n2CCCOc1ccccc1	i	i
COc1ccc(SCCC(=O)Nc2ccc3c(c2)C(=O)NC3=O)cc1	+	i
O=S(=O)(NCCOc1ccc(-c2cccs2)nn1)c1ccccc1	i	i
Cc1nc2ccccn2c(=O)c1NC(=O)Nc1ccc(OC(F)(F)F)cc1	i	i
Cn1c(C2CC(=O)N(CCc3ccccc3)C2)nc2ccccc21 (configuration not stated)	i	nt
CCOCCn1c(=NC(=O)c2cc(C)no2)sc2c(OC)ccc(OC)c21	i	i
C=C(C)Cn1c(N2CCN(CC(N)=O)CC2)nc2c1c(=O)[nH]c(=O)n2C	i	nt
CN(C)C(CNC(=O)C1(c2ccccc2)CCOCC1)c1ccsc1 (configuration not stated)	i	i
Cn1c(=O)[nH]c(=O)c2c1nc(N1CCC(C(N)=O)CC1)n2CCCc1ccccc1	i	nt
COc1nn(C)cc1-c1nnc(SCC(=O)Nc2ccc(Cl)c(Cl)c2)n1C	i	i
Cc1ccc(CNC(=O)c2cnc3c(c(C)nn3-c3ccc(F)cc3)c2Cl)cc1	i	i
